# Compound activity as filed in PubChem BioAssay.
# ASM inhibitor – Inhibitors of Secretory Acid Sphingomyelinase (S-ASM): qHTS; Sphingomyelin phosphodiesterase (Homo sapiens), P17405; placental ASM, HMU-PC fluorogenic substrate, 60 min; 340,000 compounds, 0.006% hits; Potency, µM (highest dose often 57.5 µM), without a hit: top-dose activity change, negative = inhibition, actives largely listed as inhibitors; AID 504937, 2011; also: potency is read from the fitted curve at half-maximal effect
# Target sequence (P17405 47-631 limits assumed): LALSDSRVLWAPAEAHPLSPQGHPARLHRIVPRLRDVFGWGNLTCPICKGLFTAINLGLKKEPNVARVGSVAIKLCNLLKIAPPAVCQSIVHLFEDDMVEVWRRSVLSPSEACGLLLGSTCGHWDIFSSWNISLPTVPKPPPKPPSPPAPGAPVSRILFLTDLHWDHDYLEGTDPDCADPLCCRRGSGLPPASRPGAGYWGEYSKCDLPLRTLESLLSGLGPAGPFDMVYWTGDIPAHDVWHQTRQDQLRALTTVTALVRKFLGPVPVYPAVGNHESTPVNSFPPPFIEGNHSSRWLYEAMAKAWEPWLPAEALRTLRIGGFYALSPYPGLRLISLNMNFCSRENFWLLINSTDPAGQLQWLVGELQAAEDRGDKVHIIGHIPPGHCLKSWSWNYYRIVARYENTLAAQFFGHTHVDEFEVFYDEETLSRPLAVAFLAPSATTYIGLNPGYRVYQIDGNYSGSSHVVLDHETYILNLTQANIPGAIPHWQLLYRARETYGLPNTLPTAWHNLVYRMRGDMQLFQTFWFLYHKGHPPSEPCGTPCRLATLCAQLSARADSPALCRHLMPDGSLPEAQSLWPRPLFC
#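 Human placenta-derived ASM preincubated with compound 10 min at room temperature, then reacted with 9 uM (final) fluorogenic HMU-PC substrate for 60 min at 37 C. Stop solution raises pH to 10; fluorescence read at Ex 386/Em 447 nm.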
# TDP1 cell CPT – qHTS for Inhibitors of human tyrosyl-DNA phosphodiesterase 1 (TDP1): qHTS in cells in presence of CPT; chicken DT40 Tdp1-/-;hTDP1 cells + 20 nM CPT, ATP luminescence, 48 h; Potency, µM (highest dose often 46.2 µM), without a hit: at the top dose activity change, negative = growth inhibition, most hits filed as inhibitors; 420,000 compounds, 12% hits; also: potency is read from the fitted curve at half-maximal effect; % is scaled to controls: 0 for no effect and ±100 for the full control effect; nearly all actives have a fitted effect of over 55% in size
#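 Chicken DT40 Tdp1-/- cells stably complemented with human TDP1 were seeded at 400 cells/well in medium containing 20 nM camptothecin, exposed to pin-transferred compounds, and grown at 37 °C for at least 48 hr. Viability was read as ATP luminescence.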
# DT40 TDP1 no CPT – qHTS for Inhibitors of human tyrosyl-DNA phosphodiesterase 1 (TDP1): qHTS in cells in absence of CPT; DT40 Tdp1-/- hTDP1 cells, no CPT, ATP luminescence, 48 h; Potency, µM (top dose mostly 46.2 µM), for the others: at the top dose activity change, negative = growth inhibition, actives largely listed as inhibitors; 420,000 compounds, 15% hits; AID 686978, 2013; also: potency is read from the fitted curve at half-maximal effect; % is scaled to controls: 0 for no effect and ±100 for the full control effect; nearly all actives have a fitted effect of over 55% in size
#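 Chicken DT40 Tdp1-/- cells complemented with human TDP1, screened without camptothecin (DMSO vehicle only), 400 cells/well. Compounds pin-transferred, cells incubated at 37 °C for at least 48 hr. Growth read as ATP-dependent luminescence (CellTiter-Glo, 30 min at RT).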
# TGFb SMAD3 inh – qHTS for Inhibitors of TGF-b. HepG2 CAGA-GFP TGF-b/SMAD3 reporter, GFP fluorescence, 18 h; TGF-beta stimulated, 500 pg/mL final. Potency, µM (titrated, usually from 46.1 µM), for the others: at the top dose activity, negative = inhibition, most hits filed as inhibitors. 410,000 compounds, 1.2% hits. AID 588855, 2011; also: potency is read from the fitted curve at half-maximal effect; % is scaled to controls: 0 for no effect and ±100 for the full control effect; nearly all actives have a fitted effect of over 65% in size
#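 Using HEPG2 CAGA-GFP reporter cells at 1000 cells/well, we pinned test compounds, stimulated with recombinant TGF-beta (500 pg/mL final) and measured total well GFP after 18 h.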
# HepG2 tox – qHTS for Inhibitors of TGF-b: Cytotox Counterscreen; 410,000 compounds, 0.76% hits; Potency, µM (titrated, usually from 46.1 µM), for the others: at the top dose activity change, negative = cytotoxicity, actives largely listed as cytotoxic; HepG2 CAGA-GFP viability, ATP luminescence, 18 h; also: potency is read from the fitted curve at half-maximal effect
#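 CellTiter-Glo luminescence gave cytotoxicity after 18 hours at 37 degrees C. The cells were HepG2 CAGA-GFP in 1% FBS DMEM, stimulated with 500 pg/mL TGF-beta after compound addition. %Activity was normalised to no-cell wells (complete cell-killing) and DMSO (no toxicity), and curves were fitted and classified.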
# IL-1B inflam inh – qHTS for Inhibitors of Inflammasome Signaling: IL-1-beta AlphaLISA Primary Screen | 360,000 compounds, 4.7% hits | activity change, % at 57.5 µM | AID 743279, 2014 | THP-1 LPS/ATP IL-1B secretion, AlphaLISA, 16 h; active compounds read low; in the data active = activity change below about -50%; inconclusive = mostly about -30% to -49%; also: % is scaled to controls: 0 for no effect and ±100 for the full control effect
#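 THP-1 cells pretreated 1 hr with compounds (up to 57.5 uM final), then stimulated with LPS (250 ng/mL final) plus ATP (1.25 mM final); secreted IL-1B measured by AlphaLISA after 16 hr, decreased signal indicating inhibition.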
# Active calls of the source: *; ? = inconclusive; nt = not tested or not shown; [ ] = remark or other dose. In the library only some 19% were active in any assay of this set; here they are far more common. Unless noted, calls follow the shape of the dose curve; as a rule, active = well fitted curve in the direction sought with a large enough effect; inconclusive = small, poorly fitted or top-dose-only effect, or another doubt; inactive = no such curve, though single readings can be large; an effect the other way counts as inactive or inconclusive.
SMILES,ASM inhibitor,TDP1 cell CPT,DT40 TDP1 no CPT,TGFb SMAD3 inh,HepG2 tox,IL-1B inflam inh
O=C1Nc2ccc(Br)cc2/C1=C/C(=O)c1ccc2c(c1)OCO2,-10.7%,5.8µM*,3.26µM*,?,-110.5%,?
CCCc1cnc2c(c1SCc1cccc(C)c1)c(=O)n(C)c(=O)n2C,nt,16.4µM*,?,-2.4%,-10.0%,nt
CN1CCC(N(C)C(=O)c2ccc(Cl)c(S(=O)(=O)Nc3cc(Cl)ccc3Cl)c2)CC1,1.2%,1.6%,7.8%,7.6%,12.2%,-11.8
CC(C)(C)c1ccc(C(=O)N2CCC2(C)C(=O)Nc2cccc3ccccc23)cc1 (stereo not drawn),nt,16.4µM*,23.1µM*,10.7%,-24.9%,-15.6
COc1ccc(C2(c3ccc(OC)cc3)NC(=O)N(CC(=O)NCC(C)c3ccccc3)C2=O)cc1 (stereo not drawn),-11.5%,-4.0%,3.4%,-21.3%,-19.0%,?
Cc1ccc2nc(SCC(=O)N3CCCC3)[nH]c2c1,2.9%,-3.8%,-9.7%,-13.0%,-11.8%,-7.4
N#CC(C#N)=C1C=CC=CN1/C(=C\c1ccccc1Cl)C(=O)c1ccccc1,5.0%,0.581µM*,1.16µM*,3.16µM*,7.08µM*,-73.4*
COc1ccc(-c2csc3ncnc(Nc4ccccc4)c23)cc1,nt,-13.2%,-24.2%,1.5%,-12.4%,nt
CC(C)c1ccc(C2C3=C(CC(c4ccco4)CC3=O)Nc3nc(C(F)(F)F)nn32)cc1 (stereo not drawn),nt,nt,nt,7.6%,-1.6%,nt
Cn1c(N2CCN(c3ccccn3)CC2)nc2c1c(=O)n(Cc1ccc(Cl)cc1)c(=O)n2C,-7.2%,16.4µM*,?,-6.8%,-20.0%,-6.2
CCOC(=O)c1sc(N)nc1C(F)(F)F,1.3%,-1.0%,?,0.8%,-25.6%,13.1
Cc1cnc(-n2ncc(C(=O)N(C)CC3COCCO3)c2C2CC2)nc1-c1cccs1 (stereo not drawn),nt,-15.1%[9.04 µM],-7.1%,nt,nt,nt
COc1ccc(OC)c(N/C(N)=N/c2nc(C)cc(C)n2)c1,0.4%,?,18.4µM*,-29.2%,-17.9%,-77.1*
Cc1c(C(=O)NCCN2CCC(c3ccccc3)CC2)cnn1-c1nccc(-c2cccs2)n1,nt,7.6%[9.04 µM],?,nt,nt,nt
CCOC(=O)c1noc2nc(C)n(CC(=O)Nc3ccc(OC)c(Cl)c3)c(=O)c12,nt,nt,nt,17.1%,4.2%,nt
CC(C)C(OC(=O)/C=C/c1ccc2c(c1)OCO2)C(=O)NC(N)=O (stereo not drawn),29.1%,17.3%,-13.5%,?,3.2%,-1.0
COc1cccc(C(=O)Nc2ccc(S(=O)(=O)N(Cc3ccccc3)c3ccccc3)cc2)c1,nt,?,5.8µM*,-15.4%,-24.6%,nt
O=C(NC1CC1)C1=C[C@@H](C2CC2)C[C@@H](OCc2ccc(CO)cc2)O1,8.7%,-23.5%,-18.1%,3.7%,-6.1%,25.5
CCOC(=O)c1ccccc1NC(=O)Cn1cc(C(=O)c2cccc(OC)c2)c(=O)c2ccc(C)nc21,nt,-4.9%,0.9%,2.4%,-46.2%,nt
Cc1cc(NC(=O)Cn2nnc3sc4c(c3c2=O)CCC(C(C)(C)C)C4)no1 (stereo not drawn),-20.0%,11.2µM*,?,-26.0%,-11.2%,-27.0
O=C(NCc1nnc(SCc2ccc(C(F)(F)F)cc2)n1-c1ccccc1)C12CC3CC(CC(C3)C1)C2,-0.5%,?,13µM*,?,-24.8%,-29.9
Cc1ccc(C(=O)Nc2ccc3c(c2)OCO3)o1,-0.3%,14.6µM*,16.4µM*,-7.6%,-31.8%,21.5
COc1cc(/C=C/[N+](=O)[O-])ccc1OCc1cccc(C(=O)O)c1,2.9%,16.4µM*,16.4µM*,?,-39.6%,-96.8*
Cc1cc(C)c(NC(=O)CSc2nc3ccccc3c(=O)n2CCCN2CCOCC2)c(C)c1,-2.8%,?,?,24.1%,20.5%,?
COc1ccccc1NC(=O)CN(C)S(=O)(=O)c1cccc2cccnc12,1.3%,35.5%,18.4µM*,6.6%,1.8%,-19.0
SMILES,ASM inhibitor,TDP1 cell CPT,DT40 TDP1 no CPT,TGFb SMAD3 inh,HepG2 tox,IL-1B inflam inh
C=CCn1c(SCc2ccc(C(=O)NCCO)cc2)nc2sc(C)c(C)c2c1=O,-7.9%,-19.0%,-24.9%,-1.3%,-4.1%,-4.3
Cc1c(C)n(Cc2ccccc2)c2ccc(C(=O)NCCN3CCOCC3)cc12,-2.6%,?,-29.0%,-0.3%,-4.6%,6.8
CCCCC(=O)N(C)c1c(CC)nc2c(OCCC3CCCCC3)cccn12,nt,?,16.4µM*,?,-92.3%,-67.8*
CN(C(=S)NC(=O)CCCOc1ccc(Cl)cc1Cl)c1ccccc1,-3.5%,?,15.8µM*,-25.1%,-15.7%,-3.9
O=C(CN1Cc2ccccc2C1=O)Nc1ccc2c(c1)OCCO2,-2.0%,14.8%,3.7%,7.7%,1.6%,-7.6
CC(O)CNc1nc2c(c(=O)n(Cc3ccccc3)c(=O)n2C)n1C (stereo not drawn),4.2%,10.5%,-13.5%,-23.9%,-29.8%,-1.9
CCCCN1C2=NC(c3ccccc3)CN2c2ccccc21 (stereo not drawn),-2.5%,?,25.9µM*,-5.3%,6.31µM*,-26.9
CCCCn1nnnc1C(c1cc2ccccc2o1)N(C)Cc1ccccc1 (stereo not drawn),nt,?,23.1µM*,nt,nt,15.5
CC(=O)Nc1ccc(NC(=O)C(C)N(C)CC(=O)Nc2ccccc2Br)cc1 (stereo not drawn),-2.2%,-17.2%,-12.5%,1.7%,-14.6%,40.6
O=C(Nc1ccc2c(c1)OCCO2)C1CCN(S(=O)(=O)c2cccs2)CC1,1.9%,-6.4%,?,-2.2%,-12.7%,11.8
CCN(CC)S(=O)(=O)c1ccc2oc(SCc3ccc(F)cc3)nc2c1,-5.0%,?,20.6µM*,-12.8%,-5.3%,-6.2
COc1ccc(CC(=O)N(Cc2ccccc2)c2cccc(C)c2)cc1OC,1.3%,?,14.6µM*,5.3%,-5.3%,?
CCc1ccc(CNC(=O)c2ccc(-c3nc(CSc4ccc(C)cc4)c(C)o3)cc2)cc1,nt,9.4%,1.1%,-5.2%,4.8%,nt
Cc1cc(C(=O)OCC(=O)NCc2ccco2)c(C)n1-c1ccc(F)cc1,-5.4%,0.651µM*,0.82µM*,?,-4.1%,21.5
